Inconclusive results are not listed. A call without a number means that no potency is given here. Activity calls are given as the source filed them. The call rests on the fitted dose curve.
experiment: p53 small molecule agonists, cell-based qHTS assay with human liver microsomes (AID 1963577); conditions: HCT-116 p53RE-bla with human liver microsomes, ratio, 16 h; series mostly up to 66 µM;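 further: p53 response element beta-lactamase reporter cells with liver microsomes plus NADPH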
Description: National Center for Advancing Translational Sciences [NCATS]
Division of Preclinical Innovation [DPI]
U.S. Environmental Protection Agency [EPA]
National Institutes of Environmental Health Sciences [NIEHS]
National Toxicology Program [NTP]
U.S. Food and Drug Administration [FDA]
p53, a tumor suppressor protein, is activated following cellular insult, including DNA damage and other cellular stresses. The activation of p53 regulates cell fate by inducing DNA repair, cell cycle arrest, apoptosis, or cellular senescence. The activation of p53, therefore, is a good indicator of DNA damage and other cellular stresses. […] The activation of the reporter gene under culture conditions can be detected by fluorescence intensity.
Tox21 Assay Protocol Summary:
The p53RE-bla cells were dispensed at 4,000cells/3ul/well in 1536-well black-clear bottom plates. After the assay plates were incubated at 37 C, 5% CO2 incubator for 5 hours, 23 nL of compounds dissolved in DMSO, positive controls or DMSO only was transferred to the assay plate. Following compound addition, 3 uL of human liver microsomes (XenoTech, Kansas City, KS) at final concentration of 0.5 mg/mL and 1uL of Beta-Nicotinamide adenine dinucleotide 2-phosphate (NADPH) at final concentration of 0.5 mg/mL were transferred to the assay plate. The plates were incubated at 37 C for 16 hours. 1 uL of LiveBLAzer detection mixture was added to each well and the plates were incubated at room temperature in the dark for 2 h.

Structure (SMILES)	Potency	activation
C[C@]12CC[C@@H]3c4ccc(O)cc4CC[C@H]3[C@@H]1CC[C@@H]2OC(=O)CCC1CCCC1	inactive	
CCN(Cc1ccncc1)C(=O)C(CO)c1ccccc1 (stereo not given)	inactive	
C[C@H](CCC(=O)O)[C@H]1CC[C@H]2[C@@H]3CC[C@@H]4C[C@H](O)CC[C@]4(C)[C@H]3C[C@H](O)[C@]12C	inactive	
CC(=O)OC(C)OC(C)=O	inactive	
NCCN1CCOCC1	inactive	
COC(=O)[C@@H](N)Cc1ccc(O)c(O)c1	inactive	
CCCC(=O)OC(C)(C)Cc1ccccc1	inactive	
COc1cccc(N)c1	inactive	
O=C(Nc1ccc(C(=O)O)c(O)c1)c1ccccc1	inactive	
COc1cc(C(=O)NC2CCN(C)CC2)ccc1Nc1ncc2c(n1)N(C1CCCC1)CC(F)(F)C(=O)N2C	inactive	
C=CC(=O)OCCC#N	inactive	
O=C1C=CC(=O)N1c1ccc(Cc2ccc(N3C(=O)C=CC3=O)cc2)cc1	inactive	
CCC1OCC(COc2ccc(Oc3ccccc3)cc2)O1 (stereo not given)	inactive	
c1ccc2sc(SSc3nc4ccccc4s3)nc2c1		13.9% [at 13.5 µM] (inactive)
CC1(C)[C@@H](O)CC[C@]2(C)[C@H]3C(=O)C=C4[C@@H]5C[C@@](C)(C(=O)O)CC[C@]5(C)CC[C@@]4(C)[C@]3(C)CC[C@@H]12	inactive	
C[C@H](CS)C(=O)N1CCC[C@H]1C(=O)O	inactive	
NNc1nc(-c2ccc(N)cc2)cs1	inactive	
CC1CN(c2ccccc2)NC1=O (stereo not given)	inactive	
O=C(/C=C/c1ccc(O)c(O)c1)O[C@@H]1C[C@@](OC(=O)/C=C/c2ccc(O)c(O)c2)(C(=O)O)C[C@@H](O)[C@@H]1O	inactive	
CCOc1ccc2nc3cc(N)ccc3c(N)c2c1	inactive	

Structure (SMILES)	Potency	activation
c1csc(SSc2cccs2)c1	inactive	
CC(=O)OCC(C)OC(C)=O (stereo not given)	inactive	
CC[N+](CC)(CC)CCOc1ccc(/C=C/c2ccccc2)cc1	inactive	
CCCCCc1ccc(O)cc1	inactive	
CCCCCCCCCCCCCCCC(=O)OC/C=C(C)/C=C/C=C(C)/C=C/C1=C(C)CCCC1(C)C	inactive	
Oc1ccc(C2(c3ccc(O)cc3)CC3CC2C2CCCC32)cc1 (stereo not given)	inactive	
CCCn1cc[n+](C)c1C	inactive	
Nc1ccc(O)c(N)c1	inactive	
CC(=O)Oc1ccc(C2(c3ccc(OC(C)=O)cc3)Oc3ccccc3NC2=O)cc1	inactive	
CNC(=S)NC	inactive	
O=C1c2ccccc2C(=O)c2c1ccc(O)c2O	inactive	
O=C1Cc2cc(CCN3CCN(c4nsc5ccccc45)CC3)c(Cl)cc2N1	inactive	
CC(C)Cc1ccc(CC(=O)O)cc1	inactive	
Oc1cccc(-c2c3nc(c(-c4cccc(O)c4)c4ccc([nH]4)c(-c4cccc(O)c4)c4nc(c(-c5cccc(O)c5)c5ccc2[nH]5)CC4)C=C3)c1	inactive	
COc1cc2ncnc(Nc3ccc(F)c(Cl)c3)c2cc1OCCCN1CCOCC1	inactive	
O=C(O)Cc1cc(I)c(Oc2ccc(O)c(I)c2)c(I)c1	inactive	
C=CCN1C[C@H](C(=O)N(CCCN(C)C)C(=O)NCC)C[C@@H]2c3cccc4[nH]cc(c34)C[C@H]21	inactive	
CCN(Cc1cccc(S(=O)(=O)O)c1)c1ccc(C(=C2C=CC(=[N+](CC)Cc3cccc(S(=O)(=O)O)c3)C=C2)c2ccccc2S(=O)(=O)[O-])cc1	inactive	
CCCC(CC)c1ccccc1 (stereo not given)	inactive	
CCc1cc2cc(OC)c(OC)cc2c(Cc2ccccc2)n1	inactive	

— PubChem BioAssay (Tox21)
